Only a selection was taken, and hits are over-represented in it overall.
Methyltransferases: Primary Screen for Target Class Profiling of Small Molecule Inhibitors of Methyltransferases; purified enzyme, MTase-Glo SAH luminescence; hits give low values; calls only at 40 µM; 25,000 compounds, 3.9% hits; AID 1745853, 2022; call rule not given here
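Each enzyme was assayed with SAM and its substrate. SAH formation detected by MTase-Glo luminescence; single-point 40 uM screen[…].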
Large screens that a line does not name were inactive; ! = not active in a repeat.

C#Cc1cccc(Nc2ncnc3cc(OC)c(OCCCCCCC(=O)NO)cc23)c1	Methyltransferases active
CCN(CC)CCCNC(=O)CCCc1nnc2n3nc(-c4ccccc4)nc3c3ccccc3n12	Methyltransferases active
Cc1cc(Nc2nc(N[C@@H](C)c3ccc(F)cc3)c(C#N)cc2F)n[nH]1	Methyltransferases active!
O=C(O)c1cc([N+](=O)[O-])ccc1NCCCc1ccccc1	none
Nc1ncnc2c1ncn2[C@@H]1O[C@H](CO)[C@@H](O)[C@H]1O	none
COc1cccc(CNC(=O)c2c(C)noc2-c2ccccc2OC)c1	none
C=CCn1c(=O)c2cnc(Nc3ccc(N4CCN(C)CC4)cc3)nc2n1-c1cccc(C(C)(C)O)n1	Methyltransferases active
O=C(NCCc1ccc(Cl)cc1)c1ccc2c(=O)[nH]c3c(C(=O)NC4CCCC4)sc(=S)n3c2c1	Methyltransferases active
CC(C)NC(=O)C1CCCN1c1nc2ncccc2o1 (stereo not drawn)	none
COc1cccc(NC(=O)c2cc3n(n2)CC(C)(C(=O)NC2CCCCCC2)N(C)C3=O)c1 (stereo not drawn)	none
COc1ccc(-c2cc3n(n2)CC(C)(C(=O)NCc2ccccc2OC)N(Cc2ccc(C)cc2)C3=O)cc1 (stereo not drawn)	none
O=C(C1CC1)N(C1CCOCC1)C1CCN(S(=O)(=O)C2CC2)CC1	none
COc1ccc(NC(=O)c2cc3c(s2)CN(C2CCCC2)C3)c(OC)c1	none
CC(C)CCn1c(=O)c2ccc(C(=O)NCC(C)C)cc2n2c(=O)n(Cc3ccc(F)cc3)nc12	none
CC1(C)[C@H]2CC[C@@H](CNC(=O)c3ccc4ccccc4n3)[C@@H]1C2	none
Cc1ccccc1N1C(=O)c2cc3ccccc3n2CC1(C)C(=O)NC1CCCC1 (stereo not drawn)	none
Cc1cc(=O)n(CC(=O)NCc2ccccc2Cl)c(N(C)Cc2ccccc2)n1	none
C[C@@H](Oc1cc(-c2cnn(C3CCNCC3)c2)cnc1N)c1c(Cl)ccc(F)c1Cl	Methyltransferases active!
CN1C(=O)c2cc3ccccc3n2CC1(C)C(=O)NCC(=O)N1CCCCC1 (stereo not drawn)	none
CCOC(=O)c1cc2n(n1)CC(C)(C(=O)NC1CCCCCC1)N(c1ccc(NC(C)=O)cc1)C2=O (stereo not drawn)	none
COc1ccc2c(c1)C(COCc1ccc(C(=O)O)cc1)=CC(C)(C)CO2	none
CCCc1c(-c2ccc(O)cc2)nn(-c2ccc(O)cc2)c1-c1ccc(O)cc1	Methyltransferases active
Nc1nc2c(c(N3CCNCC3)n1)CCC1=C2[C@@H]2CCCC[C@@H]2O1	none
CCCCS(=O)(=O)NC1CCc2nn(CC3CC3)c(=O)n2CC1 (stereo not drawn)	none
OCCN(CCO)c1nc(N2CCCCC2)c2nc(N(CCO)CCO)nc(N3CCCCC3)c2n1	none
CCCn1c(=O)c2cc(F)ccc2n2c(SCC(=O)N(C)c3ccccc3)nnc12	none
Cc1[nH]cnc1C1CCN(c2nc3cccc4c3n2CCC4=O)CC1	Methyltransferases active
NC(=O)COC[C@@H]1CN(Cc2ccco2)C[C@H]1c1ccncc1	none
Cc1cc2c(cc3n2CC(C)(C(=O)NC2CCCCCC2)N(c2ccccc2C)C3=O)o1 (stereo not drawn)	none
CC12CCC(OC3OC(CO)C(O)C(OC4OC(CO)C(O)C(O)C4O)C3O)CC1CCC1C2CCC2(C)/C(=C3/COC(=O)C3)CCC12O (stereo not drawn)	none
COCCOCc1nc(C2CCN(C(=O)Nc3ccc(C(=O)OC)cc3)CC2)no1	none
CC1(C)CCC(C)(C)c2cc(C3(c4ccc(C(=O)O)cc4)OCCO3)ccc21	none
COc1ccccc1CCNC(=O)c1cc2n(n1)CC(C)(C(=O)NC1CCCCCC1)N(C)C2=O (stereo not drawn)	none
CCCN1C(=O)c2c(C(=O)NCc3cccc(F)c3)ncn2CC1(C)C(=O)NC1CCCC1 (stereo not drawn)	none
CSc1ccc(CNC(=O)Cn2ccc3cc(S(=O)(=O)N4CCCCC4)ccc32)cc1	none
CCOC(=O)c1cc2n(n1)CC(C)(C(=O)NCc1ccccc1)N(Cc1ccc(Cl)cc1)C2=O (stereo not drawn)	none
COc1ccc(N2CCN(c3nc(C(=O)NCc4cccc(C)c4)cs3)CC2)cc1	none
CC1(C(=O)NC2CCCCC2)Cn2c(ccc2-c2ccco2)C(=O)N1Cc1cccc(Cl)c1 (stereo not drawn)	none
Nc1nc(OCC2CCCCC2)c2[nH]cnc2n1	none

Screens from PubChem BioAssay.
